The values that follow come from PubChem BioAssay (Tox21).

Inconclusive results are not listed. The source made the active and inactive calls. The call rests on the fitted dose curve.
On the % scale 0 is the no-effect control and ±100 the full control effect.

A short description of this test: p53 small molecule agonists, cell-based qHTS assay with human liver microsomes (AID 1963577).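 Further: p53 response element beta-lactamase reporter cells with liver microsomes plus NADPH.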 To be noted: HCT-116 p53RE-bla with human liver microsomes, ratio, 16 h; series mostly up to 66 µM; activation: at the top concentration. In outline: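 p53RE-bla cells, 4,000/well, compound added after 5 h, with human liver microsomes 0.5 mg/mL and NADPH 0.5 mg/mL final; 16 h at 37 C, then LiveBLAzer 2 h RT, fluorescence.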
Background: qHTS replaces the single test concentration by a dilution series.
As for `COc1ccc(NC(C)=O)cc1`, the “activation” value is -0.345% (inactive). Still for that read-out and setting: as for `c1cnc2cc3c(cc2n1)C1CNCC3C1`, the figure is -22.2% [at 30.3 µM] (inactive).

For the compound `OCc1c2ccccc2cc2ccccc12`, the “activation” value is 0.289% (inactive). As to `Oc1ccc(Cl)cc1Sc1cc(Cl)ccc1O`, the Potency entry was “inactive”.

With `CCCc1ccccc1`, the “activation” value was 0.623% (inactive). With `CC(=O)CC(C)=O`, the “activation” value is -0.491% (inactive). The same measure, in the same setting: as for `C=CC(=O)OCCCCCC`, the figure is -0.89% (inactive). Consider `CC(C)(C)C(=O)OCOP(=O)(COCCn1cnc2c(N)ncnc21)OCOC(=O)C(C)(C)C`, for which the “activation” value was 15.6% [at 30.3 µM] (inactive). For `Oc1ccc(C(c2ccc(O)cc2)C(Cl)(Cl)Cl)cc1`, the Potency entry was “inactive”.

As for `Nc1cc(S(=O)(=O)O)cc2cc(S(=O)(=O)O)cc(O)c12`, the Potency entry was “inactive”. For the compound `N=C(N=C(N)N)N1CCOCC1`, the “activation” value was 5.32% [at 30.3 µM] (inactive). `Oc1c(Cl)ccc(Cl)c1Cl`: the Potency result was “inactive”. Regarding `CC1=CC[C@@]23C[C@@H]1C(C)(C)[C@@H]2CC[C@H]3C`, the “activation” value is 0.0313% (inactive).

As for `O=C(O)c1cccc(C(F)(F)F)c1`, the “activation” value is -4.13% (inactive). For `CC(O)Cn1cnc2c1c(=O)n(C)c(=O)n2C` (centres undefined), the “activation” value is 0.3% [at 30.3 µM] (inactive).

`CN(C)CCOC(c1ccc(Cl)cc1)c1ccccn1` (centres undefined): the “activation” value was 0.266% [at 30.3 µM] (inactive).

`O=C(O)c1cc(-c2ccccc2)nc2ccccc12`: the Potency result was “inactive”. Consider `CC1(C)C(O)C(C)(C)C1O` (centres undefined), for which the “activation” value was 1.3% (inactive).

As to `Cc1ccc(N(C)C)cc1`, the Potency result was “inactive”. Consider `C/C=C/C(=O)CCCC`, for which the “activation” value is -2.45% (inactive). Take `CC(C)(c1ccc(O)cc1)c1ccc(O)cc1`: the “activation” value was -11.9% (inactive).

Consider `C=CCCCCCCCC`, for which the “activation” value is -1.09% (inactive). On the same count and under the same terms, then `CC(C)=O`, with 0.715% (inactive); and `O=C(O)[C@@H]1[C@H]2C[C@H]3c4[nH]c5ccccc5c4CCN3C[C@@H]2CC[C@@H]1O`, with 0.147% [at 30.3 µM] (inactive).

As to `C=CC(C)CCC=C(C)C` (centres undefined), the “activation” value was 0.165% (inactive). In the case of `O=C(O)C(=O)Nc1cccc(-c2nn[nH]n2)c1`, the “activation” value was 0.399% [at 30.3 µM] (inactive).

As for `CN(C)N=Nc1ccccc1`, the “activation” value is -3.87% (inactive).

Regarding `OCCOc1ccc(OCCO)cc1`, the “activation” value is 0.0133% (inactive). Take `CC1=C(CC(=O)O)c2cc(F)ccc2/C1=C\c1ccc(S(C)=O)cc1` (centres undefined): the Potency result is “inactive”. Consider `CC(C)CCCCCCc1ccc(O)cc1`, for which the “activation” value is 5.97% (inactive). As for `C=CCS(=O)(=O)O`, the “activation” value is 1.26% (inactive).

In the case of `CCCCSCCCC`, the “activation” value was -0.242% (inactive). For the compound `CCNc1nc(N)nc(Cl)n1`, the “activation” value is -0.13% (inactive).

For `Cc1ccc(N)cc1[N+](=O)[O-]`, the “activation” value was 0.0134% (inactive). With `Cc1c(C)c2c(c(C)c1O)CCC(C)(COc1ccc(CC3SC(=O)NC3=O)cc1)O2` (centres undefined), the Potency entry is “inactive”. As to `CCCC1O[C@@H]2C[C@H]3[C@@H]4CCC5=CC(=O)C=C[C@]5(C)[C@H]4[C@@H](O)C[C@]3(C)[C@]2(C(=O)CO)O1` (some centres undefined), the Potency result is “inactive”. Regarding `CC(C[N+](C)(C)C)OC(N)=O` (centres undefined), the “activation” value is -0.298% [at 30.3 µM] (inactive). In the case of `O=C(O)CCCCCCCCCCCC(=O)O`, the Potency result was “inactive”. As to `COc1cc(C(=O)N2CCOCC2)cc(OC)c1OC`, the “activation” value is 0.391% [at 30.3 µM] (inactive).
